Source: PubChem BioAssay (Sanford-Burnham Center for Chemical Genomics)
SENP8 block-1: human SENP8 protease inhibitors, primary screen, biochemical, fluorescence, Nedd8 protein substrate, uHTS; Sentrin-specific protease 8 (Homo sapiens), Q96LD8; recombinant SENP8; inhibition, % at 20 µM; 0.64% of 360,000 active; AID 602440, 2012; in the data active = inhibition mostly above about 40%, no sharp cut-off; inactive = mostly below about 27%
Target sequence (Q96LD8 whole entry, looked up): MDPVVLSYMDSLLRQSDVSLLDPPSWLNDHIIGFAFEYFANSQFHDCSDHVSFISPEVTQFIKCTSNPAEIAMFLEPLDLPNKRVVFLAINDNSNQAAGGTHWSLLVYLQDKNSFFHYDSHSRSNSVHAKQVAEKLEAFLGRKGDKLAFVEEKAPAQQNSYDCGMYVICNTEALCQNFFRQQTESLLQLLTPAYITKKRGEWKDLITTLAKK
PPC-1+TRAIL kill: compounds killing PPC-1 cancer cells with TRAIL present, primary screen, TRAIL potentiator project, ATPLite luminescence, uHTS. 0.41% of 220,000 active. AID 1443, 2008. PPC-1 cells + TRAIL, ATPLite viability luminescence. cell killing (% activity), % at 4 µM or 5 µM;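 active = cell killing above 50% in the first pass at 4 µM, then a duplicate retest at 5 µM averaging 50% or more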;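 also: plate controls were cells with TRAIL plus DMSO for no effect and medium-only wells lacking cells for full effect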
SENP7 block: SENP7 protease inhibitors, primary screen, biochemical, luminescence, uHTS; inhibition, % at 5 µM; 1.5% of 330,000 active; recombinant SENP7, Z-RLRGG-aminoluciferin luminescence, 40 min; AID 434973, 2010;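 active = inhibition above about 50% at the single test dose, limit read from the data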;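 also: plate controls were DMSO with enzyme for no effect and no enzyme buffer wells for full effect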
SENP8 block-2: SENP8 protease inhibitors, primary screen, biochemical, luminescence; inhibition, % at 10 µM; 1.2% of 330,000 active; AID 2540, 2010; purified SENP8, Z-RLRGG-aminoluciferin cleavage; in the data active = inhibition above about 50%
SENP6 inh: SENP6 protease inhibitors, primary screen, biochemical, luminescence, uHTS; Sentrin-specific protease 6 (Homo sapiens), Q9GZR1; Recombinant SENP6 catalytic domain, aminoluciferin luminescence; inhibition, % at 10 µM; 1.8% of 330,000 active; AID 2599, 2010;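 active = inhibition above about 50% at the single tested dose, limit read from the data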;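 also: plate controls were DMSO wells with enzyme for no effect and DMSO wells lacking enzyme for full effect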
Target sequence (Q9GZR1 628-1112 limits assumed): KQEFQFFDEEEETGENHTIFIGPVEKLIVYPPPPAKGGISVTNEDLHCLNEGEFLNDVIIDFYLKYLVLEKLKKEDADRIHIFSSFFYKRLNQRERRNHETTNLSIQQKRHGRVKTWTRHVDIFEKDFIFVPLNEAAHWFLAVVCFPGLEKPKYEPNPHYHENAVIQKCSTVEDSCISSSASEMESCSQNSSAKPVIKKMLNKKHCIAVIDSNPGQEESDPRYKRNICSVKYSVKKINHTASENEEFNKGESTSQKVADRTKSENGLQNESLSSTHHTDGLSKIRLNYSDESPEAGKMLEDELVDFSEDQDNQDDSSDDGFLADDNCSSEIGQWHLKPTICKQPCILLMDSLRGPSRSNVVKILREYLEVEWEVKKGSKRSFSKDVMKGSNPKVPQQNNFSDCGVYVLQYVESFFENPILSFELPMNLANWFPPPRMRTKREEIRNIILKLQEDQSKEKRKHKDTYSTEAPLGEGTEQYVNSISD
C8 TRAIL sens: viability loss with TRAIL in NB7+C8 cells, primary screen, TRAIL sensitizer project, cell-based, ATPlite luminescence. inhibition (viability loss, TRAIL sensitization), % at 10 µM. 1% of 360,000 active;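 active = compounds causing at least 50% loss of cell viability in the single-dose screen, relative to plate controls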
PPC1 cytotox: cytotoxicity in PPC-1 cells, confirmation, cytotoxicity control for TRAIL apoptosis potentiator project, cell-based, ATP content luminescence; cytotoxicity, % at 5 µM; PPC-1 viability, ATPlite luminescence, overnight; AID 1447, 2008; shares compounds with PPC-1+TRAIL kill; 50% of 1,200 active;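 active = reconfirmed compounds whose average cytotoxicity reaches 50% or more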;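 also: 0% = DMSO-treated cells and 100% = wells holding medium but no cells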
* hit, by the source's call; i = inactive; / = not tested or not shown. Only some compounds are listed: those with a hit (about 3% of all), similar ones and a draw of the others.

SMILES	SENP8 block-1	PPC-1+TRAIL kill	SENP7 block	SENP8 block-2	SENP6 inh	C8 TRAIL sens	PPC1 cytotox
C/C(=N\N1C(=O)c2ccccc2NC1c1ccccc1)c1ccccc1O (stereo unspecified)	3.6	48.0	-15.4	-11.5	-26.7	69.9*	42.3
CC(C)(C)c1cc(C2COC(=O)COCCOCC(=O)OCCOCCO2)cc(C(C)(C)C)c1O (stereo unspecified)	5.4	/	/	/	/	-12.2	/
COc1ccc2c(C)nc(Nc3nc(C)c(C)c(=O)[nH]3)nc2c1	0.9	-9.6	0.2	-0.6	-15.3	11.5	-12.1
CCOC(=O)NC(=O)/C(C#N)=N\Nc1cccc(Cl)c1	23.8	23.9	5.9	-10.0	-28.2	12.3	/
Cc1nc(NCc2ccccc2)sc1C(=O)Nc1ccccc1	-6.3	25.8	-26.7	-25.4	-9.0	-3.5	/
CC(C)c1nc(NCC2CCCO2)c(C#N)c2c1COC(C)(C)C2 (stereo unspecified)	i	-2.4	-2.2	3.7	-2.3	-11.9	-7.0
O=C(Nc1nc2ccccc2[nH]1)C1CCCO1 (stereo unspecified)	24.2	7.1	0.6	-7.1	-19.6	-12.2	/
Cc1nc2cc(NC(=O)N3c4ccccc4CC3C)ccc2n1C (stereo unspecified)	6.1	68.2*	-2.7	3.5	-17.8	65.5*	63.1*
O=[N+]([O-])c1cccc(S(=O)(=O)N2CN(c3ccc(Br)cc3)c3nc4ccccc4nc32)c1	-46.5	/	-8.3	-7.8	-4.3	-11.3	/
O=C(NNC(=O)c1ccc(-c2ccccc2)cc1)Nc1ccccc1F	2.8	/	5.8	2.1	2.3	-2.2	/
CCOc1cccc(C(=O)Nc2ccccc2C(=O)N2CCOCC2)c1	13.0	/	-2.8	6.0	-8.1	6.0	/
COc1ccc(/C(=N/Nc2ncnc3ccccc23)C(=O)O)cc1	-6.9	/	1.9	-0.6	-24.7	-0.3	/
C(=N\Nc1nc2ccccc2[nH]1)/c1ccc2ncccc2c1	-398.1	70.5*	31.0	-9.6	-25.2	81.3*	71.7*
O=C(O)c1ccc(/C=C2/SC(=S)N(Cc3ccccc3)C2=O)cc1	17.1	/	/	/	/	-4.0	/
CC1Cc2ccccc2N1S(=O)(=O)c1cnc(Cl)c(Cl)c1 (stereo unspecified)	16.9	49.9	-1.0	-1.0	-6.2	-4.1	45.0
Cc1noc(C)c1S(=O)(=O)Nc1ccc2c(c1)C(=O)N([C@H](C)CO)C[C@H](C)[C@@H](CN(C)C(=O)Nc1ccc3c(c1)OCO3)O2	-3.7	/	3.7	-11.4	-20.9	1.8	/
CCCCCCCCCCn1c2c(c(=N)c3c1CCC3)CCC2	19.2	56.4*	4.2	-9.0	-11.7	78.7*	53.5*
Cc1cccc(C(=O)O/N=C(\N)c2ccc(Cl)cc2)c1	13.3	/	49.5	21.8	24.5	34.3	/
Cn1cccc1C1CCCN1CC(=O)Nc1ccc(C(N)=O)cc1 (stereo unspecified)	1.5	/	8.0	5.2	-10.7	4.6	/
CC1(C)NC(C(=O)O)Cc2c1[nH]c1ccccc21 (stereo unspecified)	8.4	-3.5	-1.2	-6.3	-2.0	-0.8	5.7
CN1CCN(C(=O)c2ccc(COc3ccc(C(C)(C)C)cc3)o2)CC1	22.1	21.7	-10.8	-10.7	-16.2	11.1	21.9
CCc1ccc(-c2ccc(C(=O)O)c(C)n2)cc1	22.2	2.9	28.0	34.2	42.4	2.6	/
COc1ccc(-c2cc(C(=O)N3CCCC3)c3ccccc3n2)cc1	-353.2	/	8.6	-13.5	-11.0	34.0	/
O=C1C(=O)N(Cc2ccccc2)C(=O)N1CCN1C(=O)c2ccccc2C1=O	9.1	-2.5	-9.4	-11.0	-39.2	1.0	/
Cc1nc(-c2ccccc2)sc1C(=O)NN	0.9	15.0	-4.6	-4.5	-1.7	-1.8	14.4
SMILES	SENP8 block-1	PPC-1+TRAIL kill	SENP7 block	SENP8 block-2	SENP6 inh	C8 TRAIL sens	PPC1 cytotox
Cc1ccccc1NC(=O)c1nc[nH]c1C(=O)NCc1ccccc1	21.7	10.4	6.6	6.3	-0.8	3.1	17.3
Cc1nc2ccc(-c3nc4ccccc4[nH]3)cc2[nH]1	-187.7	39.9	49.0	16.3	56.7*	45.5	38.0
CCOC(=O)N1CCN(C(=O)c2cc(-c3ccc(OCC)cc3)nc3ccccc23)CC1	-313.6	82.2*	-9.1	-9.2	-11.1	88.8*	83.0*
COC(=O)c1ccccc1NC(=O)Cn1c(=O)oc2ccc(Cl)cc21	2.8	6.8	-3.3	-3.8	-10.2	-3.1	3.7
Cc1cc(C(=O)O)cc(S(=O)(=O)Nc2c(C)nn(C)c2C)c1C	13.3	/	-1.8	8.0	-12.9	1.3	/
O=C(NCCCN1C(=O)c2ccccc2C1=O)OCc1ccccc1	12.5	/	/	/	/	-12.9	/
CCOC(=O)CNc1c(-c2ccc(O)cc2)nc2ccc(Cl)cn12	-269.0	-10.1	-2.9	7.9	14.4	4.1	-13.5
CCOC(=O)C1C(=O)CC(C)(O)C(C(=O)OCC)C1c1ccccc1 (stereo unspecified)	7.6	0.5	-4.6	-4.0	-4.6	-6.3	/
CCC(CC)c1nnc(NC(=O)c2ccc3c(c2)OCO3)s1	-1.1	/	2.0	-0.1	14.4	1.9	/
Cc1nc2cc(NCc3nc4ccccc4n3Cc3ccccc3)ccc2n1C	-36.6	60.9*	-0.9	27.4	42.0	17.6	63.3*
C/C(=N\N1C(=O)c2ccccc2NC1c1ccco1)c1ccccc1O (stereo unspecified)	-2.3	46.2	9.7	15.1	16.6	76.0*	50.0*
[O-][n+]1cccc2cccc(O)c21	-3.2	/	/	/	/	-17.7	/
CCN1CCN(Cc2nnc(-c3ccc(C)cc3)o2)CC1	0.9	/	0.4	1.3	0.7	-5.8	/
COc1ccc(C)cc1NC(=O)CSc1nnc2ccc(-c3cccnc3)nn12	0.0	/	10.2	-8.2	-22.9	-10.4	/
O=c1oc(-c2cccc([N+](=O)[O-])c2)nc2ccccc12	5.1	/	2.3	26.8	24.3	6.9	/
O=C(CSc1nnc(Cc2cccs2)n1C1CCCCC1)N1CCCc2ccccc21	21.1	2.3	1.7	-0.4	-9.1	20.3	6.9
CCNC(=S)N/N=C/c1sc(N2CCCCC2)nc1-c1cccs1	-101.6	28.6	7.3	-13.0	9.1	23.4	40.6
O=C(NCCN1CCOCC1)c1ccncc1	-0.1	-15.5	4.1	-2.9	11.3	-30.8	/
Oc1ccc(N=Nc2ccc3c(c2)OCCO3)c(O)c1	44.7*	64.9*	91.2*	95.4*	94.6*	72.2*	66.3*
CCc1ccc(C(=O)COC(=O)c2cccc(N3C(=O)c4c(C)nc5ccccc5c4C3=O)c2)cc1	13.4	71.8*	-1.5	-1.3	2.6	73.2*	71.9*
O=C(N/N=C/c1ccc2nccnc2c1)c1ccccc1O	/	62.8*	11.8	2.4	36.2	/	63.3*
O=C(Nc1ccc2[nH]ccc2c1)c1ccccc1	-10.1	81.0*	-0.7	-3.1	8.4	84.2*	73.0*
